Here are results for 8 compounds from PubChem BioAssay (NCI).

About 83,000 compounds went through this panel and 20% of them were active in at least one assay; those are over-represented in the sample as a whole.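 A percent growth of 40 corresponds to 60% growth inhibition; 0 means no net growth; -100 means all cells died. Active threshold: below 10.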 A number with no mark means an inactive call. Calls of active or inactive are those of the source.

Test systems include HT29 colon; SNB-75 CNS; SNB-19 CNS; U251 CNS; PC-3 prostate; SK-MEL-5 melanoma; UACC-62 melanoma; LOX IMVI melanoma; SK-MEL-28 melanoma; SK-MEL-2 melanoma; SN12C renal; UO-31 renal; TK-10 renal; ACHN renal; CAKI-1 renal; A498 renal; CCRF-CEM leukemia; MOLT-4 leukemia; SR leukemia.
Holding throughout (experiment): NCI-60 one-dose screen, 48 h (100 = growth as untreated, 0 = no growth, -100 = all killed)
Common to all, as to conditions: 10 µM

Consider `Nc1c(C(=O)Nc2ccccc2)sc2nc3c(cc12)CCCC3`, for which the growth with HT29 colon was 10.1%; in the test with SNB-75 CNS, 20.6%; in the test with SNB-19 CNS, 64%; with U251 CNS, 21.7%; with PC-3 prostate, 25.4%; with SK-MEL-5 melanoma it was 31.8%. Moreover, the growth is 47.8% with UACC-62 melanoma; 53.3% in the test on LOX IMVI melanoma; 56% with SK-MEL-28 melanoma; 51.5% in the test with SK-MEL-2 melanoma; 40.1% in the test on SN12C renal; 44.7% with UO-31 renal. The growth is 71.7% with TK-10 renal; 51.5% with ACHN renal; 26.7% in the test with CAKI-1 renal; -8.95% (active) in the test with A498 renal; 13.1% with CCRF-CEM leukemia; 15.7% in the test with MOLT-4 leukemia. Moreover, the growth with SR leukemia was 10.8%.

With `Cn1c([N+](=O)[O-])cnc1/C=C1\Oc2ccc(Cl)cc2C1=O`, the growth was -10.1% (active) in the test on HT29 colon; 15.7% with SNB-75 CNS; -10.5% (active) in the test on SNB-19 CNS; -18.2% (active) in the test on U251 CNS; -17.9% (active) with PC-3 prostate; -92.7% (active) in the test on SK-MEL-5 melanoma. Moreover, the growth with UACC-62 melanoma is -74.2% (active); in the test with LOX IMVI melanoma, -57.5% (active); in the test with SK-MEL-28 melanoma it was -22.1% (active); in the test with SK-MEL-2 melanoma, -42.2% (active); in the test on SN12C renal, -10.9% (active); in the test with UO-31 renal, -31.9% (active). Moreover, the growth in the test with TK-10 renal was -23% (active); in the test on ACHN renal, -2.7% (active); in the test on CAKI-1 renal, -22.9% (active); with A498 renal, 12.3%; in the test on CCRF-CEM leukemia, -11.8% (active); with MOLT-4 leukemia it was -1.82% (active). For the same compound, the growth in the test on SR leukemia is 11.6%.

For the compound `COc1cc(Cl)cc(-c2nn(-c3cccc(NC(=O)Nc4ccc(Cl)c(C(F)(F)F)c4)c3)cc2-c2ccncc2)c1`, the growth with HT29 colon was 5.57% (active); with SNB-75 CNS, 14.5%; in the test on SNB-19 CNS it was 28.1%; in the test on U251 CNS, -48.3% (active); in the test on PC-3 prostate it was -13% (active); in the test with SK-MEL-5 melanoma, -71.2% (active). The growth with UACC-62 melanoma was 6.62% (active); in the test on LOX IMVI melanoma, 4.81% (active); with SK-MEL-28 melanoma, 23.6%; in the test on SK-MEL-2 melanoma it was -34% (active); in the test with SN12C renal it was 13.8%; in the test with UO-31 renal, 11.1%. Also, the growth in the test on TK-10 renal was 37.5%; in the test with ACHN renal, 8.78% (active); in the test on CAKI-1 renal, 9.38% (active); in the test on A498 renal it was -9.18% (active); in the test on CCRF-CEM leukemia, 1.88% (active); in the test on MOLT-4 leukemia, -9.68% (active). Also, in the test with SR leukemia, the growth was -27.5% (active).

Regarding `COc1cc(-c2cc(/C=C3\C(=O)Nc4ccccc43)[nH]n2)cc(OC)c1OC`, the growth is 55.7% with HT29 colon; 44.5% in the test with SNB-75 CNS; 65.8% in the test with SNB-19 CNS; 56.1% in the test with U251 CNS; 19% in the test with PC-3 prostate; -57% (active) with SK-MEL-5 melanoma. Further, the growth in the test on UACC-62 melanoma is -11.1% (active); in the test on LOX IMVI melanoma it was 38.6%; with SK-MEL-28 melanoma it was 59.8%; in the test on SK-MEL-2 melanoma, 27.5%; with SN12C renal, 53.7%; in the test on UO-31 renal, 37.2%. For the same compound, the growth was 68.1% in the test with TK-10 renal; 51.1% in the test on ACHN renal; 25.4% with CAKI-1 renal; 46.5% with A498 renal; 22.3% in the test on CCRF-CEM leukemia; 6.03% (active) in the test with MOLT-4 leukemia. The growth in the test with SR leukemia is 34.1%.

For the compound `Cc1nc2c(c(=O)[nH]1)OCN(Cc1ccccc1)C2`, the growth is 105% with HT29 colon; 89.6% in the test on SNB-75 CNS; 97.2% in the test on SNB-19 CNS; 108% in the test with U251 CNS; 89.1% in the test with PC-3 prostate; 102% in the test with SK-MEL-5 melanoma. For the same compound, the growth with UACC-62 melanoma was 105%; with LOX IMVI melanoma, 101%; in the test with SK-MEL-28 melanoma, 105%; in the test with SK-MEL-2 melanoma it was 130%; in the test on SN12C renal, 104%; with UO-31 renal it was 79.3%. For the same compound, the growth with TK-10 renal was 119%; in the test with ACHN renal it was 104%; with CAKI-1 renal it was 103%; in the test on A498 renal, 75.5%; in the test on CCRF-CEM leukemia, 90.5%; in the test on MOLT-4 leukemia, 95.9%. Further, the growth with SR leukemia is 93.6%.

Turning to `COc1cccc(NC(=O)c2sc3nc4c(cc3c2N)C(O)CCC4)c1` (configuration not stated), the growth in the test on HT29 colon was 4.69% (active); with SNB-75 CNS, 44.6%; in the test with SNB-19 CNS, 49.5%; with U251 CNS it was 10.6%; with PC-3 prostate it was 25.4%; with SK-MEL-5 melanoma, 25.1%. In addition, the growth was 48.9% in the test with UACC-62 melanoma; 25.8% in the test with LOX IMVI melanoma; 56% in the test with SK-MEL-28 melanoma; 49.5% with SK-MEL-2 melanoma; 30.3% in the test on SN12C renal; 40.3% in the test with UO-31 renal. Moreover, the growth in the test with TK-10 renal was 79.8%; with ACHN renal, 42%; with CAKI-1 renal, 34.4%; with A498 renal, -7.35% (active); in the test on CCRF-CEM leukemia, 11.2%; with MOLT-4 leukemia, 6.41% (active). The growth in the test on SR leukemia was 0.382% (active).

Regarding `CC1(C)Cc2c(sc3ncn4nc(-c5ccc(O)cc5)nc4c23)CO1`, the growth in the test on HT29 colon was 111%; in the test with SNB-75 CNS it was 35.5%; in the test with SNB-19 CNS, 79.9%; in the test with U251 CNS, 60.6%; with PC-3 prostate, 44.4%; with SK-MEL-5 melanoma it was 56.7%. Also, the growth was 82.5% with UACC-62 melanoma; 75% in the test with LOX IMVI melanoma; 73.5% in the test with SK-MEL-28 melanoma; 84.7% in the test with SK-MEL-2 melanoma; 63.5% in the test on SN12C renal; 44.3% with UO-31 renal. The growth was 56.4% with TK-10 renal; 67.6% in the test on ACHN renal; 76.7% with CAKI-1 renal; -9.39% (active) with A498 renal; 70.5% in the test with CCRF-CEM leukemia; 69.4% in the test on MOLT-4 leukemia. For the same compound, the growth in the test on SR leukemia was 22.8%.

In the case of `COc1ccc(-c2cc(/C=C/C(=O)c3cc(OC)c(OC)c(OC)c3)[nH]n2)cc1OC`, the growth was -53.9% (active) in the test with HT29 colon; 17.8% in the test on SNB-75 CNS; 25.5% with SNB-19 CNS; -77.6% (active) with U251 CNS; 24.7% in the test with PC-3 prostate; 27.4% with SK-MEL-5 melanoma. Further, the growth is 50.8% in the test with UACC-62 melanoma; -79% (active) with LOX IMVI melanoma; -66.8% (active) with SK-MEL-28 melanoma; 69.9% in the test on SK-MEL-2 melanoma; 8.28% (active) in the test on SN12C renal; -92.1% (active) in the test with UO-31 renal. Moreover, the growth is -33.2% (active) in the test on TK-10 renal; -61.9% (active) in the test with ACHN renal; 4.66% (active) in the test with CAKI-1 renal; -2.03% (active) with A498 renal; 4.09% (active) in the test with CCRF-CEM leukemia; 3.41% (active) in the test on MOLT-4 leukemia. The growth in the test with SR leukemia is 3.11% (active).
